Inconclusive results are not listed. Calls of active or inactive are those of the source. Unless noted, calls follow the shape of the full dose curve.
Assays:
[1] = Nuclear factor erythroid 2-related factor 2/antioxidant responsive element (Nrf2/ARE) small molecule agonists: qHTS cell viability counter screen in human keratinocytes (AID 1919968; active = well fitted curve in the direction sought with a large enough effect in the repeat runs; an effect the other way counts as inactive or inconclusive; also: nearly all actives have a fitted effect of over 55% in size)
Outline: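 CellTiter-Fluor fluorescence, read 1 h after reagent, gave viability in the same wells as the ARE-luciferase assay. KeratinoSens cells (1,500/well) had 23 h compound exposure at 37 C/5% CO2 following 5 h plating.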

[2] = Nuclear factor erythroid 2-related factor 2/antioxidant responsive element (Nrf2/ARE) small molecule agonists: luciferase reporter gene qHTS assay in human keratinocytes (AID 1919969); also: nearly all actives have a fitted effect of over 35% in size
[3] = target: Gonadotropin-releasing hormone receptor (Homo sapiens) (UniProt P30968); test: Human gonadotropin-releasing hormone receptor (GnRHR) small molecule agonists, calcium flux assay in GnRHR-HEK293 cells (AID 1920063); also: nearly all actives have a fitted effect of over 35% in size
Outline: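 Agonist mode: compounds at 15 concentrations, in triplicate, went onto calcium dye-loaded GnRHR-HEK293 cells. Intracellular calcium was then followed as 480/540 nm fluorescence at 1 s intervals over 3 min.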

[4] = target: KiSS-1 receptor (Homo sapiens) (UniProt Q969F8); test: Human kisspeptin (KISS1R) small molecule agonists, calcium flux assay in KISS1R-HEK293 cells (AID 1920064; active = well fitted curve in the direction sought with a large enough effect in the repeat runs; an effect the other way counts as inactive or inconclusive)
Outline: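 Agonist mode: intracellular calcium rise tracked at 1 s intervals over 3 min (480/540 nm) immediately after compound addition to dye-loaded KISS1R-HEK293 stable cells. Each compound tested at 15 concentrations in triplicate.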

[5] = G protein-coupled receptor (GPCR) small molecule agonists, calcium flux assay: HEK293 wild type cell line counter screen (AID 1920065)
Outline: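 Calcium flux counter screen: compound added in agonist mode at 15 concentrations in triplicate to dye-loaded parental HEK293 cells. Fluorescence (480/540) read kinetically for 3 min; ATP served as positive control.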

[6] = p53 small molecule agonists, cell-based qHTS assay with rat liver microsomes (AID 1963578)
Outline: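 Quantitative HTS of the Tox21 10K library: p53RE-bla cells, rat liver microsomes plus NADPH at 0.5 mg/mL final each, 16 h at 37 C, beta-lactamase fluorescence detection.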

[7] = p53 small molecule agonists, cell-based qHTS assay with human liver microsomes: qHTS cell viability counter screen (AID 1963579); also: nearly all actives have a fitted effect of over 45% in size
Outline: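 Viability of p53RE-bla cells is measured as CellTiter-Glo luminescence following a 16 h, 37 C incubation with compound, liver microsomes from human donors and NADPH.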

[8] = p53 small molecule agonists, cell-based qHTS assay: qHTS cell viability counter screen (AID 1963581); also: nearly all actives have a fitted effect of over 45% in size
Outline: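 Counter screen read by CellTiter-Glo luminescence (ATP content, 30 min at room temperature), run in the same wells as the beta-lactamase reporter read. HCT-116 p53RE-bla cells saw compounds for 16 h at 37 C.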

[9] = p53 small molecule agonists, cell-based qHTS assay (AID 1963582; active = well fitted activation curve with a large enough effect in the signal ratio in the repeat runs, not every such curve was filed as active; the % refers to the signal ratio)
Outline: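 Read-out is beta-lactamase FRET fluorescence after 2 h at room temperature with LiveBLAzer B/G substrate. p53 response element-bla cells were treated 16 h at 37 C with compounds in DMSO, added 5 h after seeding.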

[10] = target: 5-hydroxytryptamine receptor 2A (Homo sapiens) (UniProt P28223); test: 5-hydroxytryptamine receptor 2A (HTR2A) small molecule antagonists, cell-based qHTS assay (AID 1963586); also: nearly all actives have a fitted effect of over 45% in size
Outline: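 CHO cells stably expressing human HTR2A were plated for 18 h at 37 C, then loaded with calcium dye for 1 h. Compounds were preincubated 5 min at room temperature before DOI (4 nM solution) was added. Kinetic fluorescence was read for 3 min.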

[11] = target: 5-hydroxytryptamine receptor 2A (Homo sapiens) (UniProt P28223); test: 5-hydroxytryptamine receptor 2A (HTR2A) small molecule agonists, cell-based qHTS assay (AID 1963587); also: nearly all actives have a fitted effect of over 30% in size
Outline: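 Kinetic calcium-flux fluorescence (2 min, 1 sec intervals) after compound addition in agonist mode. HTR2A-CHO cells were cultured 18 h, then dye-loaded 1 h at 37 C.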

[12] = target: Muscarinic acetylcholine receptor M1 (Homo sapiens) (UniProt P11229); test: Cholinergic receptor muscarinic 1 (CHRM1) small molecule antagonists, cell-based qHTS assay (AID 1963588); also: nearly all actives have a fitted effect of over 40% in size
Outline: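 Compounds were tested at 15 concentrations in three independent runs. Dye-loaded CHRM1-CHO cells were exposed 5 min at room temperature before stimulation by acetylcholine added at 50nM. Intracellular calcium was read kinetically on FDSS for 3 min.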

[13] = target: Muscarinic acetylcholine receptor M1 (Homo sapiens) (UniProt P11229); test: Cholinergic receptor muscarinic 1 (CHRM1) small molecule agonists, cell-based qHTS assay (AID 1963589); also: nearly all actives have a fitted effect of over 35% in size
Outline: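 Agonist-mode calcium-flux screen: compounds at 15 concentrations, three independent runs, were pin-transferred onto dye-loaded human CHRM1-CHO cells. Fluorescence was then recorded kinetically every second over minutes.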

[14] = cAMP Responsive Elements (CRE) small molecule agonists, cell-based qHTS assay (AID 1963590)
Outline: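 Agonist mode: compound added to CRE-bla HEK 293T cells (2,000/well, 18 h after plating) for 3 h at 37 C/5% CO2. Reporter activity detected via FRET beta-lactamase substrate, 2 h room-temperature loading.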

[15] = cAMP Responsive Elements (CRE) small molecule antagonists, cell-based qHTS assay (AID 1963591; active = well fitted inhibition curve with a large enough effect in the signal ratio in the repeat runs, not every such curve was filed as active; the % refers to the signal ratio)
Outline: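 Antagonist mode: compounds are added alongside the adenylyl cyclase activator NKH477 (0.25 uM final) to CRE-bla HEK293T cells for 3 h. LiveBLAzer FRET substrate, 2 h at room temperature, reports bla expression.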

[16] = target: Beta-2 adrenergic receptor (Homo sapiens) (UniProt P07550); test: Adrenergic beta2 receptor (ADRB2) small molecule antagonists, cell-based qHTS assay (AID 1963592); also: series mostly up to about 92 µM; nearly all actives have a fitted effect of over 50% in size
Outline: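 Assay format: CHO-ADRB2 cells, 18-20hr seeding at 37C/5% CO2, then compound plus 1nM isoproterenol agonist mix for 0.5hr RT. Homogeneous time-resolved fluorescence cAMP detection after 1hr, expressed as 665/615 nm ratio.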

[17] = target: Beta-2 adrenergic receptor (Homo sapiens) (UniProt P07550); test: Adrenergic beta2 receptor (ADRB2) small molecule agonists, cell-based qHTS assay (AID 1963593);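 also: CHO cells stably overexpressing human ADRB2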
Outline: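 CHO cells stably over-expressing ADRB2 were plated overnight at 37C, then dosed with compounds plus a stimulation mix containing 100uM IBMX and 25uM Ro-20-1724 for 0.5hr at room temperature. cAMP was measured by HTRF competition, 1hr.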

[18] = target: D(2) dopamine receptor (Homo sapiens) (UniProt P14416); test: Dopamine D2 receptor (DRD2) small molecule agonists, cell-based qHTS assay (AID 1963594); also: nearly all actives have a fitted effect of over 35% in size
Outline: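 cAMP accumulation in DRD2-HEK293 cells measured by HTRF after 1 h detection; compounds added 10 min before NKH477 (200nM […]) forskolin-analogue stimulation, 30 min at room temperature, with Ro20-1724 present at 0.1 mM final.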

[19] = target: D(2) dopamine receptor (Homo sapiens) (UniProt P14416); test: Dopamine D2 receptor (DRD2) small molecule antagonists, cell-based qHTS assay (AID 1963595; active = well fitted inhibition curve with a large enough effect in the signal ratio in the repeat runs, with a control signal flat; the % refers to the signal ratio)
Outline: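 Antagonist mode in DRD2-HEK293 cells: after compound addition with 0.1 mM Ro20-1724, cells received quinpirole (12 nM) and NKH477 (200 nM) for 30 min at room temperature; HTRF cAMP read after 1 h detection.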

[20] = p53 small molecule agonists, cell-based qHTS assay with rat liver microsomes: qHTS cell viability counter screen (AID 1963580); also: nearly all actives have a fitted effect of over 45% in size
Outline: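 Rat liver microsome (0.5 mg/mL final) and NADPH (0.5 mg/mL final) co-incubation with compounds for 16 h at 37 C on HCT-116 p53RE-bla cells; cytotoxicity taken from intracellular ATP luminescence.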

Measured: Potency

Sequence of Gonadotropin-releasing hormone receptor (Homo sapiens) (P30968 whole entry, looked up): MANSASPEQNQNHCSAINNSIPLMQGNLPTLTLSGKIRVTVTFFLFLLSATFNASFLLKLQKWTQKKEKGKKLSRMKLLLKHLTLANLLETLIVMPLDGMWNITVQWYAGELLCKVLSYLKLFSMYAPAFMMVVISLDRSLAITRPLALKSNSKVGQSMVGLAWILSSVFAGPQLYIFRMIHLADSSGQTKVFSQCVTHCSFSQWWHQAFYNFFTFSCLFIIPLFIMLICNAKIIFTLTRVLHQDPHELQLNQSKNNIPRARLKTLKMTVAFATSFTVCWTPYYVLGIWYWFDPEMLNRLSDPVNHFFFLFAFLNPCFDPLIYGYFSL
Sequence of KiSS-1 receptor (Homo sapiens) (Q969F8 whole entry, looked up): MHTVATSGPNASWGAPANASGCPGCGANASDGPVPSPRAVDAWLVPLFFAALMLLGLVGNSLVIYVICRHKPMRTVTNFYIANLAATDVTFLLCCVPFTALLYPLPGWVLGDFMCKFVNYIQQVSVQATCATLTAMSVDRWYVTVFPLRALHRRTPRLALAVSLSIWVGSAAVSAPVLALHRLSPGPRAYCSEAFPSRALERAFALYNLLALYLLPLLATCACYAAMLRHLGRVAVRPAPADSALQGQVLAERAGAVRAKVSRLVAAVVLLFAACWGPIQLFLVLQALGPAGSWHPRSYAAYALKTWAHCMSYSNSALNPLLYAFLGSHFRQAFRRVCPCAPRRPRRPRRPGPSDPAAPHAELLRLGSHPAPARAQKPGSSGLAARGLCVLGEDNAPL
Sequence of D(2) dopamine receptor (Homo sapiens) (P14416 whole entry, looked up): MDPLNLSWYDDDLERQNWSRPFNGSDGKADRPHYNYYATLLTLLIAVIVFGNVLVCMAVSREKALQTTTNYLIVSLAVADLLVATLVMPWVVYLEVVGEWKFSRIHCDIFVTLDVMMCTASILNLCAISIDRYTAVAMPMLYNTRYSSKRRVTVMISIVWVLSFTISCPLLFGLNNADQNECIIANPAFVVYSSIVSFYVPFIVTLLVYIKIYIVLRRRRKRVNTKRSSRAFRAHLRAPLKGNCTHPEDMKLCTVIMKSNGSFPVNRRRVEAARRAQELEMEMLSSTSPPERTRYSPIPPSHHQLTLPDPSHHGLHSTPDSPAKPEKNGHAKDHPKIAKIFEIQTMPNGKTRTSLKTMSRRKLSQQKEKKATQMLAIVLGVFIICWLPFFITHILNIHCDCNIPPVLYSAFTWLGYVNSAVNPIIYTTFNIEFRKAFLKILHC
Sequence of Beta-2 adrenergic receptor (Homo sapiens) (P07550 whole entry, looked up): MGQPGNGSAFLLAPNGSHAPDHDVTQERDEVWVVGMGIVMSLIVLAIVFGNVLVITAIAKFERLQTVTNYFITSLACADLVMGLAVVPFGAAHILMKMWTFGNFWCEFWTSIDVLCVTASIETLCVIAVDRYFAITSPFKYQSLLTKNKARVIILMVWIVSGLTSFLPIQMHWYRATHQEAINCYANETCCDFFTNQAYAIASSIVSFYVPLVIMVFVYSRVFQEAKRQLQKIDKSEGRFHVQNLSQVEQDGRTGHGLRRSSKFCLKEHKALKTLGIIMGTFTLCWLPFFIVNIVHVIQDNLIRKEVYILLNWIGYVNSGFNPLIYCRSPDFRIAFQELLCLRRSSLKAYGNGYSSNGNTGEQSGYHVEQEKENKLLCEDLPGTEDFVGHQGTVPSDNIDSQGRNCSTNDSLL
Sequence of 5-hydroxytryptamine receptor 2A (Homo sapiens) (P28223 whole entry, looked up): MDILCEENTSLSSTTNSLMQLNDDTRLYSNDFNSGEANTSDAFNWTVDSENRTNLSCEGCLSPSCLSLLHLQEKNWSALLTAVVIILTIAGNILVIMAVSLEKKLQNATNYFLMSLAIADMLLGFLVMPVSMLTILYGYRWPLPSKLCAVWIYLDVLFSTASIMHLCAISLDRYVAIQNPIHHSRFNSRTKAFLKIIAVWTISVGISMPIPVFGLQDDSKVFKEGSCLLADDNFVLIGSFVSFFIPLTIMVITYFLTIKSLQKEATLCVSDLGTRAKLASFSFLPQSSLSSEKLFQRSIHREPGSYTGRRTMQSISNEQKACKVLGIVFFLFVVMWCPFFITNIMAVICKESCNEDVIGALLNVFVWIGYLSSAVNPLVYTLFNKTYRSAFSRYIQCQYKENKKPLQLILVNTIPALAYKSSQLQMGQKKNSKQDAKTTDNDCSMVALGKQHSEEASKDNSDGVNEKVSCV
Sequence of Muscarinic acetylcholine receptor M1 (Homo sapiens) (P11229 whole entry, looked up): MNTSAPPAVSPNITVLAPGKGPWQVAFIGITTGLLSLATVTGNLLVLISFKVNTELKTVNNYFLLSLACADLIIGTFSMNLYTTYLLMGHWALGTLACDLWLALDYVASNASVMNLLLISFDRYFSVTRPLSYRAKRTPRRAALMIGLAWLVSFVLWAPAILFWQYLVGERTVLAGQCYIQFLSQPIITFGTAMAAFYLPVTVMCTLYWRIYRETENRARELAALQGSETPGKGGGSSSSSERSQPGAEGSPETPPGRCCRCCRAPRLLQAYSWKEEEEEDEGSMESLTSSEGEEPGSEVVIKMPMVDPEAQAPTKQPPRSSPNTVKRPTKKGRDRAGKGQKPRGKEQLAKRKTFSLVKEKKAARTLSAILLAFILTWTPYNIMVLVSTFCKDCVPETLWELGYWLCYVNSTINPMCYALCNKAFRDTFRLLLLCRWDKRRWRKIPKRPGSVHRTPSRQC

CC(C)CCO
not listed: [20]
inactive: all other assays above

CC(C)=CCC/C(C)=C/C#N
not listed: [8] | [11] | [14] | [16] | [19]
inactive: all other assays above

CCCCCCCCCCCCC(=O)O
not listed: [7] | [8]
inactive: all other assays above

CC1=CC(=O)[C@H]2C[C@@H]1C2(C)C
not listed: [7]
inactive: all other assays above

CC(C)CC(C)O (stereo unspecified)
not listed: [6] | [9]
inactive: all other assays above

O=C1c2ccccc2CCc2ccccc21
not listed: [6] | [9]
inactive: all other assays above

C=CCc1cc(OC)c(O)c(C(=O)NCCO)c1
not listed: [7]
inactive: all other assays above

From PubChem BioAssay (Tox21)
